Hits are enriched below; roughly 18% of the tested compounds scored in any of these assays.
VDR inh – Inhibitors of the vitamin D receptor (VDR): qHTS; Vitamin D3 receptor (Homo sapiens), P11473; VDR-SRC2-3 peptide fluorescence polarization, 2 h; Potency, µM, hits mostly inhibitors; actives 0.93% (n = 400,000); AID 504847, 2011
Target sequence (P11473 whole entry, looked up): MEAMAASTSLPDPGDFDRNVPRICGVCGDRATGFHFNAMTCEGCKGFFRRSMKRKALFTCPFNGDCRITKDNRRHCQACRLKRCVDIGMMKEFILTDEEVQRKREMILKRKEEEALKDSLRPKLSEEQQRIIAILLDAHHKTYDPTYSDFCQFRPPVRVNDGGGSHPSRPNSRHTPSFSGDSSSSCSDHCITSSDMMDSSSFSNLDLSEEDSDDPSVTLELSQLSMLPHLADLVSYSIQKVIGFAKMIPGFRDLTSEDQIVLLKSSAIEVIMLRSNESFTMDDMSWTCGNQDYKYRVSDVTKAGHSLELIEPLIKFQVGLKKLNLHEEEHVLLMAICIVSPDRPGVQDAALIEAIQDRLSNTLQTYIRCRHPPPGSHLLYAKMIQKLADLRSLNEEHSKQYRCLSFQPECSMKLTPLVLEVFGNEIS
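Signal is fluorescence polarization, reporting how far test compounds block the interaction of VDR with the SRC2-3 coregulator peptide after a 2 h room-temperature incubation.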
TDP1 cell CPT – qHTS for Inhibitors of human tyrosyl-DNA phosphodiesterase 1 (TDP1): qHTS in cells in presence of CPT; chicken DT40 Tdp1-/-;hTDP1 cells + 20 nM CPT, ATP luminescence, 48 h; Potency, µM (titrated, usually from 46.2 µM), hits mostly inhibitors; actives 12% (n = 420,000); AID 686979, 2013; note: nearly all actives have a fitted effect of over 55% in size
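Cell growth measured by CellTiter-Glo luminescence after a minimum 48 h, 37 C compound exposure with 20 nM CPT in Tdp1-knockout DT40 cells stably expressing hTDP1, seeded 400/well; qHTS titration format.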
DT40 TDP1 no CPT – qHTS for Inhibitors of human tyrosyl-DNA phosphodiesterase 1 (TDP1): qHTS in cells in absence of CPT | Potency, µM (highest dose often 46.2 µM), hits mostly inhibitors | actives 15% (n = 420,000) | DT40 Tdp1-/- hTDP1 cells, no CPT, ATP luminescence, 48 h; note: nearly all actives have a fitted effect of over 55% in size
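A cellular qHTS used chicken DT40 cells lacking endogenous Tdp1 but carrying stably transfected human TDP1. Compounds were applied without camptothecin, and cell growth kinetics were judged by ATP-dependent luminescence after ≥48 hr.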
TDP1 inh – qHTS Assay for Inhibitors of Tyrosyl-DNA Phosphodiesterase (TDP1) | recombinant TDP1, AlphaScreen DNA substrate cleavage | AID 485290, 2010 | Potency, µM (doses to about 130 µM), most hits filed as inhibitors | actives 0.28% (n = 350,000); note: nearly all actives have a fitted effect of over 40% in size
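Recombinant E. coli-expressed Tdp1 (1 nM) preincubated with compound 15 min at RT, then 5'-biotin/3'-phosphotyrosine-FITC DNA substrate (15 nM) added for 5 min. AlphaScreen beads (10 ug/ml) added, 10 min RT; tyrosine-FITC cleavage read as signal loss.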
PLK1 PBD inh – qHTS for Inhibitors of PLK1-PDB (polo-like kinase 1 - polo-box domain): Primary Screen; AID 720504, 2013; Potency, µM, actives largely listed as inhibitors; Serine/threonine-protein kinase PLK1 (Homo sapiens), P53350; Plk1 PBD binding of FITC phosphopeptide, fluorescence polarization; actives 2.8% (n = 360,000); note: series mostly up to about 57 µM; nearly all actives have a fitted effect of over 65% in size
GCN5L2 inh-1 – qHTS Assay for Inhibitors of GCN5L2; AID 504327, 2011; actives 0.21% (n = 390,000); Histone acetyltransferase KAT2A (Homo sapiens), Q92830; Potency, µM (doses to about 58.9 µM), hits mostly inhibitors; GCN5L2 HAT assay, ThioGlo1 CoA-SH fluorescence
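ThioGlo1-coupled HAT assay: 20nM GCN5L2, 70uM acetyl-CoA, 75uM H3(1-25) peptide, pH 7.5. Fluorescence read at 340/540nm at start and after 20 min at room temperature.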
GCN5L2 inh-2 – qHTS Assay for Inhibitors of GCN5L2: Hit confirmation | Potency, µM, usual class: inhibitors | actives 70% (n = 140) | GCN5L2 HAT, ThioGlo1 CoA fluorescence, 20 min | shares compounds with GCN5L2 inh-1
VDR confirm – qHTS for Inhibitors of the vitamin D receptor (VDR): Hit Validation in Primary Screen; shares compounds with VDR inh; VDR-coactivator inhibition assay, qHTS confirmation; Potency, µM, hits mostly inhibitors; actives 89% (n = 840); AID 602199, 2012
VDR FP – qHTS for Inhibitors of the vitamin D receptor (VDR): Hit Validation using a Fluorescein Assay; shares compounds with VDR inh; VDR-coactivator binding, fluorescein fluorescence polarization; Potency, µM (highest dose often 57.1 µM), usual class: inhibitors; actives 48% (n = 840); AID 602200, 2012
VDR bla – qHTS for Inhibitors of the vitamin D receptor (VDR): Hit Validation using a Beta-Lactamase Assay; shares compounds with VDR inh; VDR beta-lactamase reporter cells, FRET ratio; cells co-treated with VDR agonist LG190178; Potency, µM (highest dose often 46.1 µM), most hits filed as inhibitors; actives 23% (n = 840); AID 602202, 2012
VDR viability – qHTS for Inhibitors of the vitamin D receptor (VDR): Hit Validation using a Cytotoxicity Assay | shares compounds with VDR inh | cytotoxicity counter-screen, cell viability, qHTS | Potency, µM (titrated, usually from 48.3 µM), most hits filed as cytotoxic | actives 18% (n = 840); note: nearly all actives have a fitted effect of over 75% in size
TbPYK inh – qHTS of Trypanosoma Brucei Inhibitors: Confirmatory Assay for Cherry-picked Compounds | shares compounds with PLK1 PBD inh | actives 67% (n = 890) | recombinant TbPYK, Kinase-Glo ATP luminescence | Potency, µM (titrated, usually from 76.9 µM), most hits filed as inhibitors; note: nearly all actives have a fitted effect of over 70% in size
TbPYK orthogonal – qHTS of Trypanosoma Brucei Inhibitors: Orthogonal Assay for Cherry-picked Compounds | shares compounds with PLK1 PBD inh | recombinant TbPYK, ADP-Glo luminescence, 60 min | Potency, µM (doses to about 76.9 µM), actives largely listed as inhibitors | actives 62% (n = 890) | AID 720584, 2013; note: nearly all actives have a fitted effect of over 75% in size
Hits are given with their value. Calls come from the whole dose curve; as a rule, active = well fitted curve in the direction sought with a large enough effect; inconclusive = small, poorly fitted or top-dose-only effect, or another doubt; inactive = no such curve, though single readings can be large; an effect the other way counts as inactive or inconclusive.

How did O=C1C=CC(=O)C(C2=C3C(=O)N(CCc4ccccc4)CC(=O)N3CCC2)=C1 do in these assays?
VDR inh: 31.6µM; TDP1 cell CPT: 1.3µM; DT40 TDP1 no CPT: 1.3µM; TDP1 inh: inactive; PLK1 PBD inh: inconclusive; GCN5L2 inh-1: 14.1µM; GCN5L2 inh-2: 18.2; TbPYK inh: 0.562µM; TbPYK orthogonal: 0.891µM

Results for Cc1cccc(/C=N/n2c(C)nc3ccccc3c2=O)c1 ?
VDR inh: inactive; TDP1 cell CPT: inactive; DT40 TDP1 no CPT: inconclusive; PLK1 PBD inh: inactive; GCN5L2 inh-1: inactive

How did CC1=NOC(=O)/C1=C\c1ccc(-c2ccccc2Br)o1 do in these assays?
VDR inh: 12.6µM; TDP1 cell CPT: 6.51µM; DT40 TDP1 no CPT: 5.8µM; TDP1 inh: inactive; PLK1 PBD inh: 0.423µM; GCN5L2 inh-1: 12.6µM; GCN5L2 inh-2: 11.5; VDR confirm: 9.47; VDR FP: inconclusive; VDR bla: inconclusive; VDR viability: inconclusive; TbPYK inh: inconclusive; TbPYK orthogonal: inactive

How did CCOc1ccc(S(=O)(=O)n2nc(C)c(S(=O)(=O)N3CCCCC3)c2C)cc1 do in these assays?
VDR inh: inactive; TDP1 cell CPT: inactive; DT40 TDP1 no CPT: inactive; TDP1 inh: inactive; GCN5L2 inh-1: inactive

Results for COc1cc(N=c2ssnc2Cl)cc(OC)c1OC ?
VDR inh: inconclusive; TDP1 cell CPT: 3.26µM; DT40 TDP1 no CPT: 2.59µM; TDP1 inh: inactive; PLK1 PBD inh: 0.947µM; GCN5L2 inh-1: 10µM; GCN5L2 inh-2: 3.63; TbPYK inh: 3.55µM; TbPYK orthogonal: 6.31µM
